Screening data: PubChem, National Center for Advancing Translational Sciences (NCATS)
Pf growth 48h: P. falciparum growth inhibition at 48 hours (one generation); Potency, µM (top dose mostly 28.7 µM), for inactives: top-dose activity change, negative = inhibition, most hits filed as inhibitors; P. falciparum luciferase growth in erythrocytes, 48 h; hit rate 5.9% among 310,000; AID 504832; note: potency is the fitted concentration of half-maximal effect; % is set by controls: 0 for no effect and ±100 for the full control effect
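Erythrocytes infected with P. falciparum carrying an integrated firefly luciferase reporter (2% hematocrit, 0.1% parasitemia final) were exposed to compounds in RPMI 1640 with 0.5% Albumax at 37 C, 5% CO2. Growth inhibition was scored as reduced luminescence.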
Pf growth 96h: P. falciparum growth inhibition at 96 hour, primary screen for plastid delayed-death inhibitors; P. falciparum luciferase reporter growth, 96 h; Potency, µM (doses to about 28.7 µM), for inactives: at the top dose activity change, negative = inhibition, usual class: inhibitors; hit rate 6.9% among 320,000; AID 504834; note: potency is the fitted concentration of half-maximal effect; % is set by controls: 0 for no effect and ±100 for the full control effect
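Two parasite generations (96 h, 37 C, 5% CO2) of compound exposure in infected erythrocytes (0.05% parasitemia, 2% hematocrit). Luciferase-reporter P. falciparum; decreased luminescence indicates inhibited growth, aimed at apicoplast-acting delayed death.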
Cycloheximide cs: counter-screen for Shiga toxin inhibitors: cycloheximide protein synthesis inhibition | max response, % | hit rate 12% among 300,000 | cell reporter, cycloheximide protein synthesis inhibition counterscreen; in the data active = max response mostly above about 13%, no sharp cut-off; inactive = mostly below about 14%; note: read at 38.3 µM for the half of the compounds with a filed dose; 0% is about no effect
Shiga toxin inh: blocks Shiga toxin action in Vero cells; Vero cells, Shiga toxin protein synthesis inhibition reporter; inhibition, % at 38.7 µM; hit rate 9.2% among 290,000; AID 2315; in the data active = inhibition mostly above about 28%, no sharp cut-off; inactive = mostly below about 43%; note: 0% is about no effect
HCMV inh: human cytomegalovirus inhibition; activity change, negative = inhibition, % at 57.5 µM; hit rate 4.5% among 410,000; HFF cells, HCMV-luciferase reporter, 72 h; stronger effect = lower value; in the data active = activity change below about -60%; inconclusive = no clear call, values can overlap the other calls; inactive = above about -39%; note: % is set by controls: 0 for no effect and ±100 for the full control effect
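Inhibition of viral replication was scored as loss of reporter luminescence in HFFs infected with HCMV-luciferase (MOI 1 PFU/cell) for 72 h; compounds tested at 2 doses, normalized to buffer and Salinomycin controls.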
HCV inh: inhibitors of hepatitis C virus infection | hit rate 3.4% among 340,000 | Potency, µM (doses to about 41.8 µM), inactives show top-dose activity change, negative = inhibition, actives largely listed as inhibitors | AID 651820 | Huh7.5.1 HCVcc-Cre infection, luciferase reporter, 44 h; note: potency is the fitted concentration of half-maximal effect; % is set by controls: 0 for no effect and ±100 for the full control effect
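Infectious HCVcc-Cre (~0.5 moi) was added to cells just after compound, with cells seeded 4 h earlier at 1,000 per well. Luciferase activity after 44 h culture reported infection; substrate was incubated 15 min at room temperature before reading.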
* marks the source's active call; other numbers are inactive results; ? = inconclusive; . = no result given; [ ] = remark or other dose. Only some compounds are listed: those with a hit (about 21% of all), similar ones and a draw of the others. Unless noted, calls come from the whole dose curve; as a rule, active = well fitted inhibition curve with a large enough effect; inconclusive = small, poorly fitted or top-dose-only effect, or another doubt; inactive = no such curve, though single readings can be large or run the other way.

SMILES	Pf growth 48h	Pf growth 96h	Cycloheximide cs	Shiga toxin inh	HCMV inh	HCV inh
CCCOc1c(OC)cccc1C1CC(=O)Nc2cc3c(cc21)OCCO3 (stereo not given)	-15%	8%	8	7	21	?
Oc1ccc(Cl)cc1-c1cc(C(F)(F)C(F)F)nc(-c2ccccc2)n1	1.3µM*	.	5	-10	-9	?
CCN(CC(=O)Nc1c(F)cccc1F)C(=O)/C=C/c1ccc2c(c1)OCO2	14%	0%	.	.	-8	7%
O=C(CSc1nnc(-c2ccccc2)n1Cc1ccccc1)N1CCOCC1	1%	15%	-3	24	-10	1%
O=C(NCc1ccco1)c1ccc2c(=O)n(Cc3ccco3)c(SCC(=O)N3CCCC3)nc2c1	?	52%	33*	39*	-24	13µM*
O=C(NC1CCN(C(=O)Nc2cccc(F)c2)CC1)C1CCCCC1	-4%	12µM*	1	19	4	0%
CC(OC(=O)c1ccccc1NS(=O)(=O)c1cccc(N)c1)C(=O)N(C)Cc1ccccc1 (stereo not given)	?	?	6	6	-72*	?
CCC(C)(C)n1nnnc1C(c1ccc2ncccc2c1)N1CCN(Cc2ccc3c(c2)OCO3)CC1 (stereo not given)	-18%	168%	-1	11	20	-5%
COc1ccc(C2NC(c3ccc(OC)cc3OC)C(C)C(=O)C2C)c(OC)c1 (stereo not given)	?	-6%	0	-21	27	25%
COC(=O)c1ccc(-c2csc(NC(=O)c3ccc(S(=O)(=O)N4CCc5ccccc5C4)cc3)n2)cc1	2%	?	-2	6	0	?
NS(=O)(=O)c1ccc(O)c(NC(=O)c2ccc([N+](=O)[O-])o2)c1	7.4µM*	10µM*	2	-6	?	14%
COc1cc(F)c(C(=O)NC(C)(C)CO)cc1OC	.	.	.	.	-5	.
CC(C)(C)C(=O)/C=C(\N)c1ccccn1	20%	318%	12*	14	30	0%
O=C(Nc1ccc(F)cc1Cl)C1Cc2ccccc2N1C(=O)c1ccccc1 (stereo not given)	.	.	.	.	22	.
CC(OC(=O)CCc1ccccc1)C(=O)Nc1ccc(Cl)cn1 (stereo not given)	-2%	12%	.	.	-4	2%[8.37 µM]
COC1CCCN(Cc2c(C(=O)N3CCN(C4CCCCC4)CC3)nc3ccccn23)C1 (stereo not given)	?	0%	-4	12	19	-9%
Cc1[nH]c2ccccc2c1C(=O)CSc1ccccc1	?	35%	28*	4	-9	-22%
Cc1cccc(C(=O)Nc2nnc(S(=O)(=O)N3c4ccccc4CC3C)s2)c1 (stereo not given)	.	.	.	.	-2	.
COCCNc1nc(-c2ccc(OC)cc2)c(-c2ccc(OC)cc2)s1	0%	?	10	4	-69*	?
CN(C)c1cccc(C(=O)OCC(=O)NC2CCCC2)c1	23%	39%	19	19	-8	9%
Cc1cccc(OCC(=O)Nc2ccc3nc(C)sc3c2)c1	0%	-2%	10	63*	-36	-21%
CC1(C)Cc2c(sc3ncn(N)c(=N)c23)CO1	-2%	?	-4	-17	-9	-2%
Cc1nc(C(C)NC(=O)c2cc(COc3ccc(C)c(C)c3)on2)c(C)s1 (stereo not given)	-3%	?	41*	125*	0	?
O=C(N/N=C/c1ccc(OC(=O)c2ccccc2Cl)cc1)c1ccccn1	94%	?	49*	51*	.	11%
Cc1[nH]c2ccccc2c1C(=O)CSc1ccccn1	14%	?	40*	45	-10	?
CCN(CC(=O)NCc1ccc(Cl)cc1)C(=O)CCC(=O)c1ccc(F)cc1	?	0%	.	.	-6	14%
CCOC(=O)c1c(NC(=O)C2CCCCC2)sc2c1CCN(C(C)C)C2	-11%	13µM*	-5	10	8	7.9µM*
CCOC(=O)c1c(-c2ccc(C)cc2)csc1NC(=O)c1nc(SC(C)C)ncc1Cl	.	.	.	.	1	.
